High-throughput results: PubChem, Sanford-Burnham Center for Chemical Genomics
TAG inh: reduces triacylglycerol accumulation in H9c2 cells; inhibition, % at 12.5 µM; actives 0.66% (n = 230,000); Nile Red lipid (TAG) fluorescence; cells loaded with 200 µM oleic acid;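 active = pattern-corrected inhibition of lipid staining of at least 50% with the nuclear-stain viability signal not falling by more than 50%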;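 also: 0% = DMSO wells and 100% = triacsin C control wells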
PfGluPho inh: PfG6PD (Plasmodium falciparum) enzyme inhibition. PfGluPho enzyme, NADPH resazurin-diaphorase fluorescence. inhibition, % at 20 µM. actives 0.78% (n = 350,000). AID 504690;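 active = inhibition reaching at least a set limit at 20 µM in the primary screen, cut at about 59% in these data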;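 also: 0% = DMSO wells with substrate and 100% = DMSO wells lacking glucose-6-phosphate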
Cardio protect: modulators protecting cardiomyocytes from myocardial damage | protection from H2O2 cell death, % at 20 µM | actives 0.63% (n = 360,000) | AID 588492 | H9c2 cardiomyocytes, H2O2 injury protection, ATPLite, 2 h;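 active = compounds giving at least 50% protection of heart cells from peroxide-induced death in the single-dose screen, raw or plate-pattern-corrected value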;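 also: 0% = DMSO wells with peroxide and 100% = DMSO wells without peroxide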
NadD inh: NadD (S. aureus) enzyme inhibition. purified NadD enzyme, colorimetric absorbance read-out. inhibition, % at 20 µM. actives 0.78% (n = 360,000). AID 602399; in the data active = inhibition above about 26%
APOBEC3G inh: inhibitors of human APOBEC3G DNA deaminase; actives 0.28% (n = 330,000); recombinant A3G, ssDNA deamination FAM/TAMRA fluorescence; inhibition, % at 20 µM; AID 493012; Q9HC16;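 active = inhibition of at least 40% at 20 µM, with no more than 30% in the related APOBEC3A deaminase screen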;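 also: plate controls were DMSO wells with A3G for no effect and wells lacking A3G enzyme for full effect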
Target sequence (Q9HC16 whole entry, looked up): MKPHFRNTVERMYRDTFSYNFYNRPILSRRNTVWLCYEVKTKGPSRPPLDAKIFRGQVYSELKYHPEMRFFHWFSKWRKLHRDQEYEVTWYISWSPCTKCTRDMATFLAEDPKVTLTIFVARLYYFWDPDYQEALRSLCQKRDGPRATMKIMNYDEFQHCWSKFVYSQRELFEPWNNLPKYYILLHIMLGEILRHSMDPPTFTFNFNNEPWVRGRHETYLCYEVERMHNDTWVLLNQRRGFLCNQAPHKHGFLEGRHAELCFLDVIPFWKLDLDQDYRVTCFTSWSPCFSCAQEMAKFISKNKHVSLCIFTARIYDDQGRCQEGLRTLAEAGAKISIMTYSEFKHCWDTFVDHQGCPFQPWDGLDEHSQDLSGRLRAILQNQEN
A3A deaminase: human APOBEC3A DNA deaminase inhibition; recombinant A3A, FAM/TAMRA ssDNA deamination fluorescence; inhibition, % at 20 µM; actives 0.41% (n = 330,000);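 active = at least 40% inhibition at 20 µM here, with at most 30% in a related deaminase screen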;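 also: plate controls were A3A with DMSO for no effect and wells lacking A3A enzyme for full effect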
Target sequence (P31941 whole entry, looked up): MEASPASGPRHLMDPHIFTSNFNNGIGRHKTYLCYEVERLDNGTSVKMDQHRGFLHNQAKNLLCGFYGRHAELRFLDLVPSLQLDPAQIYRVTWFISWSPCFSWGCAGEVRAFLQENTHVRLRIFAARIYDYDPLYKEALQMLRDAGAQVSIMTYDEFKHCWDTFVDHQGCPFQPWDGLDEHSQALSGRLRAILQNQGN
NadD conf: confirmation of Staphylococcus aureus NadD inhibitors; shares compounds with NadD inh; purified S. aureus NadD, colorimetric enzyme assay; inhibition, % at 20 µM; actives 13% (n = 2,000); AID 624309; in the data active = inhibition mostly above about 42%, no sharp cut-off; inactive = mostly below about 42%
Starred values were filed as active, the others as inactive; · = no result given. Hits are enriched below; roughly 2.9% of the tested compounds scored in any of these assays.

SMILES | TAG inh | PfGluPho inh | Cardio protect | NadD inh | APOBEC3G inh | A3A deaminase | NadD conf
NC(=S)NN=Cc1ccc(-c2ccc(S(=O)(=O)Nc3ncccn3)cc2)o1 | -4 | 25 | -3 | 20 | 62 | 37 | ·
CCCn1c(C2CCCN2c2nc(-c3cccc(Br)c3)cs2)nc2cc(Cl)c(Cl)cc21 (stereo unspecified) | -12 | 8 | 1 | 36* | -7 | -5 | 30
COc1ccc([C@H]2CC(=O)C=C(c3cccc(OC(F)(F)F)c3)C2)cc1 | -3 | 17 | -8 | 6 | 0 | 2 | ·
C/C(=N\OCC(=O)OCC(=O)N(Cc1ccccc1)C(C)(C)C)c1ccc2c(c1)OCO2 | -16 | -7 | -2 | -10 | 4 | 1 | ·
O=[N+]([O-])c1cc(Cl)ccc1Sc1ccccn1 | 12 | 51 | -2 | 2 | -5 | -4 | ·
CC(C)C[C@H]1CN([C@@H](CC(C)C)CN2CCC[C@H]2CN2C(=O)C(=O)NC[C@@H]2Cc2ccc(O)cc2)C(=O)C(=O)N1CC1CCCCCC1 | · | · | · | 30* | · | · | 21
C=CCn1c(=NC(=O)c2cc(-c3cccs3)nc3ccccc23)sc2cc(S(N)(=O)=O)ccc21 | · | 14 | 24 | 51* | -1 | -3 | 59*
CCc1nnc(NS(=O)(=O)c2ccc(N=Cc3c(C)[nH]n(-c4ccc(C)c(C)c4)c3=O)cc2)s1 | · | -4 | -22 | 37* | -16 | -5 | 55*
COc1ccc2nc3sc(C(=O)N4CCN(C)CC4)cc3cc2c1 | 7 | 12 | 4 | -2 | 2 | 5 | ·
COc1ccccc1OCCn1ccnc1 | -10 | -6 | 5 | -2 | -5 | -5 | ·
Cc1nc2ccccc2c(C)c1CC(=O)N(CC(C)C)c1c(N)n(Cc2ccccc2)c(=O)[nH]c1=O | -15 | -6 | 2 | 16 | -2 | 0 | ·
N#Cc1sc2nc(-c3cccs3)cc(-c3ccc(Cl)cc3)c2c1N | · | -5 | -9 | 0 | 2 | -3 | ·
CC(=O)NCCC(=O)Nc1sc2c(c1-c1nc3ccccc3[nH]1)CCCC2 | · | 26 | 36 | 6 | -4 | -1 | ·
CN(C)C(=O)CSc1nc2ccc(C(=O)c3ccccc3)cc2[nH]1 | · | 11 | 4 | -4 | -4 | 3 | ·
CCOC(=O)C1=CCN(S(=O)(=O)c2cccc(Cl)c2)C1c1ccc(F)cc1 (stereo unspecified) | · | · | 2 | -4 | · | · | ·
COc1ccc(Cl)cc1N(CC(=O)N/N=C/c1ccc(OC(C)C)cc1)S(=O)(=O)c1ccc(C)c([N+](=O)[O-])c1 | · | 0 | 6 | 31* | 0 | 2 | 15
O=C(NN1C(=O)/C(=C/c2cc([N+](=O)[O-])ccc2O)SC1=S)c1ccccc1O | · | · | · | · | 23 | -5 | ·
Cc1c(C(=O)NCC2COc3ccccc3O2)oc2ccc(S(=O)(=O)N3CC(C)CC(C)C3)cc12 (stereo unspecified) | · | 6 | 6 | 8 | 3 | 4 | ·
O=C(N/N=C/c1cn(-c2cccs2)nc1-c1ccccc1)c1ccccc1O | · | -31 | -16 | 34* | 5 | 3 | 19
O=C(Nc1cnn(Cc2ccc(F)cc2)c1)c1cnn2c(C(F)F)cc(-c3ccccc3)nc12 | 15 | -2 | 30 | -2 | -2 | -3 | ·
Cc1c(C(=O)N(CCC#N)c2ccccc2)sc2nc3n(c(=O)c12)CCCC3 | · | 8 | -4 | 1 | -6 | -3 | ·
NC(=S)N/N=C/c1ccc(-c2ccc(Cl)c(Cl)c2)o1 | 17 | 25 | 10 | 39* | -7 | -17 | 12
Cc1ccc(NC(=O)CC(=O)c2ccc([N+](=O)[O-])cc2)cc1S(=O)(=O)Nc1cccc(Cl)c1 | 1 | -36 | -24 | 37* | -4 | 1 | 35
C/C(=N\NC(=O)c1nnn(-c2nonc2N)c1-c1ccc2c(c1)OCO2)c1ccc(C)cc1 | · | 5 | -1 | 29 | -3 | 2 | ·
COc1ccc(OC(C)C(=O)Nc2ccc([N+](=O)[O-])cc2)cc1 (stereo unspecified) | 0 | -4 | 1 | -10 | -3 | 0 | ·
SMILES | TAG inh | PfGluPho inh | Cardio protect | NadD inh | APOBEC3G inh | A3A deaminase | NadD conf
COC(=O)c1cc(=O)nc2sc3cc(OC)ccc3n12 | 24 | 5 | 9 | -6 | -1 | -1 | ·
Cc1cc(NC(=O)C2CCCC2)nc2c1c(=O)oc1ccccc12 | 22 | 20 | 33 | -3 | -2 | 4 | ·
Cc1ccc(-c2cc(C(=O)Nc3ccc(S(=O)(=O)Nc4onc(C)c4C)cc3)c3ccccc3n2)cc1 | 10 | -31 | -12 | 31* | -2 | -1 | 66*
CCC(=O)N1C(=O)CCN(C(C)=O)c2ccccc21 | · | -5 | 9 | 36* | -1 | -1 | 9
CC(C)(C)C(=O)Cn1ncc(N2CCCC2)c(Br)c1=O | 6 | 8 | 10 | 1 | -2 | 0 | ·
Cc1cc(C)c2nc(NNC(=O)c3ccc(S(=O)(=O)N4CC(C)CC(C)C4)cc3)sc2c1 (stereo unspecified) | -10 | 6 | 26 | 34* | -13 | -7 | 24
CCN(CC)C(=O)c1sc2nc(-c3cccs3)cc(-c3cccs3)c2c1N | 17 | 44 | 7 | 73* | 9 | 4 | 8
Cc1ccc(S(=O)(=O)c2nnn3c2nc(N2CCN(c4ccccn4)CC2)c2ccccc23)cc1C | · | 5 | 3 | 40* | -3 | -1 | 12
N#Cc1c(NC2CCCCC2)nc(-c2ccco2)c2c1CCCC2 | -7 | -7 | 4 | 38* | 1 | -5 | 10
Cc1cccc(Nc2nnc(SC/C(O)=C(\C#N)c3nc4ccccc4[nH]3)s2)c1C | · | -18 | 6 | 45* | -4 | 1 | 41
COc1cccc(N(C(=O)Cn2nnc(-c3cccs3)n2)C(C(=O)NC2CCCCC2)c2ccncc2)c1 (stereo unspecified) | -12 | -5 | -2 | 33* | -2 | -2 | 5
Cc1ccc(C(=O)Nc2cccc([N+](=O)[O-])c2)cc1S(=O)(=O)Nc1ccc(NC(=O)c2ccccc2)cc1 | 34 | -35 | 1 | 42* | -4 | -2 | 38*
COc1ccc(CC(N)c2csc(NC(=O)NCCc3ccccc3)n2)cc1 (stereo unspecified) | 36 | · | 14 | 3 | · | · | ·
COc1cc(OC)cc(C(=O)N/N=C/c2ccc(OC)c(COc3ccc4ccccc4c3)c2)c1 | -6 | -15 | -6 | 40* | -6 | -1 | 11
O=S(=O)(NCc1cccs1)c1ccccc1Cl | 2 | 14 | 4 | -8 | -9 | -1 | ·
Cc1ccc(S(=O)(=O)Nc2ccccc2N(C)S(=O)(=O)c2ccc(C)cc2)cc1 | 1 | 5 | -12 | -3 | 21 | 5 | ·
